The panel holds about 79,000 compounds, 15% with a hit somewhere; the sample as a whole holds those more often. Values without a mark were called inactive. The source made the active and inactive calls. No stated cut-off is given here; in the data, active means growth inhibition above about 70%; inactive means the rest.

A short description of experiment [1]: NCI Yeast Anticancer Drug Screen. Data for the rad50 strain (AID 155).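 Further: 0% = growth of vehicle-only cultures of the same strain.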 Conditions: S. cerevisiae rad50 strain growth inhibition, active compounds read high. In short, it runs like this: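 Relative growth inhibition (compound vs vehicle) was measured in yeast with a defined repair-gene alteration.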
A short description of experiment [2]: NCI Yeast Anticancer Drug Screen. Data for the mec2-1 strain (AID 157). The note with it: S. cerevisiae mec2-1 strain, active compounds read high. In short, it runs like this:
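Each compound was tested on mec2-1 yeast, a strain altered in DNA damage repair or cell cycle control. Growth inhibition is reported relative to vehicle.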

Experiment [3] is described as follows: NCI Yeast Anticancer Drug Screen. Data for the sgs1 mgt1 strain (AID 161).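 Further: 0% = growth of cultures given vehicle only.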 Conditions: S. cerevisiae sgs1 mgt1 strain, active compounds read high. In short, it runs like this: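 Mutant yeast exposed to compound; growth scored against vehicle-only wells.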
Experiment [4] is described as follows: NCI Yeast Anticancer Drug Screen. Data for the cln2 rad14 strain (AID 165).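 Further: 0% = growth equal to vehicle treated cultures.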 The note with it: S. cerevisiae cln2 rad14 strain, active compounds read high. In short, it runs like this:
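Test compounds were added to cln2 rad14 yeast cultures; inhibition of growth was then determined by comparison with vehicle treatment.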

A short description of experiment [5]: NCI Yeast Anticancer Drug Screen. Data for the bub3 strain (AID 167). The note with it: S. cerevisiae bub3 mutant strain, active compounds read high. In short, it runs like this: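 Screening used yeast with an engineered genetic alteration affecting cell cycle control. Compound-exposed cultures were compared with vehicle cultures, and reduced growth was taken as inhibition.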

A short description of experiment [6]: NCI Yeast Anticancer Drug Screen. Data for the mlh1 rad18 strain (AID 175). Conditions: S. cerevisiae mlh1 rad18 strain growth inhibition, active compounds read high. In short, it runs like this: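 Inhibition values reflect reduced growth of mutant yeast versus vehicle-treated controls following compound exposure; the mutations affect DNA damage repair.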
[7] abbreviates: at 5.0 µM (retest, dose inferred, filed as 0.5).
Where [8] appears, read: at 50.0 µM (retest, dose inferred, filed as 5.0).

Turning to `COc1ccc(C2COc3cc(O)c(O)cc3C2)cc1` (stereo not given), the growth inhibition in experiment [1] (setting [7]) was 95% (active); in experiment [1] (setting [8]) it was 99% (active); in experiment [1] (at 50.0 µM), 99.6% (active); in experiment [2] (setting [7]), 95% (active); in experiment [2] (setting [8]), 99% (active); in experiment [2] (at 50.0 µM) it was 99.6% (active). The growth inhibition in experiment [3] (setting [7]) is 93% (active); in experiment [3] (setting [8]), 99% (active); in experiment [3] (at 50.0 µM), 99.8% (active); in experiment [4] (setting [7]) it was 46%; in experiment [4] (setting [8]), 99% (active); in experiment [4] (at 50.0 µM) it was 99.6% (active). In addition, the growth inhibition in experiment [5] (setting [7]) is 98% (active); in experiment [5] (setting [8]), 99% (active); in experiment [5] (at 50.0 µM), 99.6% (active); in experiment [6] (setting [7]), 99% (active); in experiment [6] (setting [8]), 99% (active); in experiment [6] (at 50.0 µM), 98.2% (active).

`CC(=O)O[C@H]1CC[C@H]2[C@@H]3CCc4cc(O)c(I)cc4[C@H]3CC[C@]12C`: the growth inhibition in experiment [1] (setting [7]) is 12%; in experiment [1] (setting [8]), 84% (active); in experiment [1] (at 50.0 µM) it was 51.3%; in experiment [2] (setting [7]), 0%; in experiment [2] (setting [8]) it was 58%; in experiment [2] (at 50.0 µM), 43.8%. Moreover, the growth inhibition is 23% in experiment [3] (setting [7]); 93% (active) in experiment [3] (setting [8]); 72.4% (active) in experiment [3] (at 50.0 µM); 21% in experiment [4] (setting [7]); 75% (active) in experiment [4] (setting [8]); 45% in experiment [4] (at 50.0 µM). Besides, the growth inhibition in experiment [5] (setting [7]) is 20%; in experiment [5] (setting [8]) it was 82% (active); in experiment [5] (at 50.0 µM) it was 47.5%; in experiment [6] (setting [7]), 6%; in experiment [6] (setting [8]) it was 80% (active); in experiment [6] (at 50.0 µM), 63.4%.

Regarding `O=C(O)C1C(C(=O)O)C23CC2(C(=O)O)C2(C(=O)O)CCC3=C3CCCC312` (stereo not given), the growth inhibition was 3% in experiment [1] (setting [7]); 100% (active) in experiment [1] (setting [8]); 51.3% in experiment [1] (at 50.0 µM); -1% in experiment [2] (setting [7]); 99% (active) in experiment [2] (setting [8]); 55% in experiment [2] (at 50.0 µM). Besides, the growth inhibition was -7% in experiment [3] (setting [7]); 100% (active) in experiment [3] (setting [8]); 47.8% in experiment [3] (at 50.0 µM); -21% in experiment [4] (setting [7]); 99% (active) in experiment [4] (setting [8]); 19.4% in experiment [4] (at 50.0 µM). Also, the growth inhibition in experiment [5] (setting [7]) was 5%; in experiment [5] (setting [8]) it was 99% (active); in experiment [5] (at 50.0 µM) it was 85.3% (active); in experiment [6] (setting [7]), -3%; in experiment [6] (setting [8]), 100% (active); in experiment [6] (at 50.0 µM) it was 67.8%.

As for `COc1cc(C2SC(N)=Nc3c2c(C)nn3C(=O)c2ccccc2O)cc(OC)c1OC` (stereo not given), the growth inhibition in experiment [1] (setting [7]) was -1%; in experiment [1] (setting [8]), 80% (active); in experiment [1] (at 50.0 µM) it was 52.5%; in experiment [2] (setting [7]) it was -10%; in experiment [2] (setting [8]) it was 71% (active); in experiment [2] (at 50.0 µM), 39.9%. Also, the growth inhibition in experiment [3] (setting [7]) was -5%; in experiment [3] (setting [8]), 75% (active); in experiment [3] (at 50.0 µM), 79.8% (active); in experiment [4] (setting [7]), 3%; in experiment [4] (setting [8]), 25%; in experiment [4] (at 50.0 µM), 56.4%. For the same compound, the growth inhibition in experiment [5] (setting [7]) is -1%; in experiment [5] (setting [8]) it was 70% (active); in experiment [5] (at 50.0 µM), 79.1% (active); in experiment [6] (setting [7]), 6%; in experiment [6] (setting [8]), 86% (active); in experiment [6] (at 50.0 µM), 50.2%.

In the case of `Clc1ccccc1CN1COc2c(ccc3cccnc23)C1`, the growth inhibition in experiment [1] (setting [7]) was 9%; in experiment [1] (setting [8]) it was 21%; in experiment [1] (at 50.0 µM), 69%; in experiment [2] (setting [7]), 12%; in experiment [2] (setting [8]) it was 16%; in experiment [2] (at 50.0 µM), 32.9%. Also, the growth inhibition in experiment [3] (setting [7]) is 7%; in experiment [3] (setting [8]) it was 51%; in experiment [3] (at 50.0 µM), 55.5%; in experiment [4] (setting [7]), 0%; in experiment [4] (setting [8]), 44%; in experiment [4] (at 50.0 µM) it was 13.3%. Besides, the growth inhibition is 7% in experiment [5] (setting [7]); 31% in experiment [5] (setting [8]); 26.1% in experiment [5] (at 50.0 µM); 19% in experiment [6] (setting [7]); 72% (active) in experiment [6] (setting [8]); 41.6% in experiment [6] (at 50.0 µM).

Turning to `COc1cc(OC)cc(C2OC3=C(Nc4ccc([N+](=O)[O-])cc4N3)C2=O)c1` (stereo not given), the growth inhibition in experiment [1] (setting [7]) was 2%; in experiment [1] (setting [8]) it was 60%; in experiment [1] (at 50.0 µM), 86.8% (active); in experiment [2] (setting [7]) it was 10%; in experiment [2] (setting [8]) it was 40%; in experiment [2] (at 50.0 µM), 59.8%. The growth inhibition in experiment [3] (setting [7]) is 30%; in experiment [3] (setting [8]), 50%; in experiment [3] (at 50.0 µM), 81.1% (active); in experiment [4] (setting [7]) it was 11%; in experiment [4] (setting [8]), 29%; in experiment [4] (at 50.0 µM), 57%. Moreover, the growth inhibition in experiment [5] (setting [7]) was 24%; in experiment [5] (setting [8]), 16%; in experiment [5] (at 50.0 µM), 51.2%; in experiment [6] (setting [7]), -4%; in experiment [6] (setting [8]), 49%; in experiment [6] (at 50.0 µM), 82.4% (active).

Consider `N=C(/C(=C/c1ccccc1)c1ccccc1)c1ccccc1`, for which the growth inhibition is 5% in experiment [1] (setting [7]); 78% (active) in experiment [1] (setting [8]); 97.6% (active) in experiment [1] (at 50.0 µM); 8% in experiment [2] (setting [7]); 76% (active) in experiment [2] (setting [8]); 98.8% (active) in experiment [2] (at 50.0 µM). The growth inhibition in experiment [3] (setting [7]) is 6%; in experiment [3] (setting [8]) it was 98% (active); in experiment [3] (at 50.0 µM) it was 98.5% (active); in experiment [4] (setting [7]), -4%; in experiment [4] (setting [8]), 97% (active); in experiment [4] (at 50.0 µM), 97.8% (active). Moreover, the growth inhibition in experiment [5] (setting [7]) was 25%; in experiment [5] (setting [8]) it was 98% (active); in experiment [5] (at 50.0 µM), 98.7% (active); in experiment [6] (setting [7]), 5%; in experiment [6] (setting [8]), 98% (active); in experiment [6] (at 50.0 µM) it was 97.9% (active).

Turning to `CC[N+]1(C)CCC(O)(/C=C/c2ccccc2)C(C(=O)/C=C/c2ccccc2)C1` (stereo not given), the growth inhibition in experiment [1] (setting [7]) was 7%; in experiment [1] (setting [8]), 98% (active); in experiment [1] (at 50.0 µM) it was 99.3% (active); in experiment [2] (setting [7]), 11%; in experiment [2] (setting [8]), 99% (active); in experiment [2] (at 50.0 µM), 99.7% (active). Besides, the growth inhibition was 12% in experiment [3] (setting [7]); 54% in experiment [3] (setting [8]); 99.2% (active) in experiment [3] (at 50.0 µM); 8% in experiment [4] (setting [7]); 98% (active) in experiment [4] (setting [8]); 83% (active) in experiment [4] (at 50.0 µM). For the same compound, the growth inhibition is 7% in experiment [5] (setting [7]); 99% (active) in experiment [5] (setting [8]); 99.3% (active) in experiment [5] (at 50.0 µM); 11% in experiment [6] (setting [7]); 99% (active) in experiment [6] (setting [8]); 99.3% (active) in experiment [6] (at 50.0 µM).

With `COc1ccccc1/C=C1\S/C(=N/Nc2nc(C)c(C(C)=O)s2)NC1=O`, the growth inhibition in experiment [1] (setting [7]) was 20%; in experiment [1] (setting [8]), 29%; in experiment [1] (at 50.0 µM), -14.6%; in experiment [2] (setting [7]), 15%; in experiment [2] (setting [8]), 32%; in experiment [2] (at 50.0 µM) it was -3.1%. The growth inhibition was 20% in experiment [3] (setting [7]); 39% in experiment [3] (setting [8]); -0.75% in experiment [3] (at 50.0 µM); 20% in experiment [4] (setting [7]); 34% in experiment [4] (setting [8]); 5.4% in experiment [4] (at 50.0 µM). Moreover, the growth inhibition is 17% in experiment [5] (setting [7]); 43% in experiment [5] (setting [8]); -18% in experiment [5] (at 50.0 µM); 15% in experiment [6] (setting [7]); 36% in experiment [6] (setting [8]); -7.7% in experiment [6] (at 50.0 µM).

Regarding `COc1ccc([N+](=O)[O-])cc1[I+]c1cc([N+](=O)[O-])ccc1OC`, the growth inhibition is 19% in experiment [1] (setting [7]); 95% (active) in experiment [1] (setting [8]); 93.2% (active) in experiment [1] (at 50.0 µM); 58% in experiment [2] (setting [7]); 89% (active) in experiment [2] (setting [8]); 76.3% (active) in experiment [2] (at 50.0 µM). Also, the growth inhibition in experiment [3] (setting [7]) is 49%; in experiment [3] (setting [8]), 95% (active); in experiment [3] (at 50.0 µM), 92.2% (active); in experiment [4] (setting [7]), 16%; in experiment [4] (setting [8]) it was 86% (active); in experiment [4] (at 50.0 µM), 94.2% (active). Moreover, the growth inhibition in experiment [5] (setting [7]) is 9%; in experiment [5] (setting [8]) it was 85% (active); in experiment [5] (at 50.0 µM), 90.8% (active); in experiment [6] (setting [7]) it was 57%; in experiment [6] (setting [8]) it was 98% (active); in experiment [6] (at 50.0 µM), 95.7% (active).

Values taken from PubChem BioAssay (NCI).
